Laboratory results reported in the supplement of paper PMC11732987, “Enantioselective OTUD7B fragment discovery through chemoproteomics screening and high-throughput optimisation” (Communications Chemistry, 2025).

How the values were obtained:
Assay in all cases: log2 ratio of Biotin-Ahx-Ub-VS probe labelling (fragment/DMSO); higher = less target engagement (more negative = stronger competition), active = hit call of the paper (q ≤ 0.05, log2 ratio ≤ -1)
Details in all cases: compound concentration: 200 uM; treatment time: 3 h
USP42 = molecular target: T1, USP42 (UniProt Q9H9J4)
T1 sequence (whole entry): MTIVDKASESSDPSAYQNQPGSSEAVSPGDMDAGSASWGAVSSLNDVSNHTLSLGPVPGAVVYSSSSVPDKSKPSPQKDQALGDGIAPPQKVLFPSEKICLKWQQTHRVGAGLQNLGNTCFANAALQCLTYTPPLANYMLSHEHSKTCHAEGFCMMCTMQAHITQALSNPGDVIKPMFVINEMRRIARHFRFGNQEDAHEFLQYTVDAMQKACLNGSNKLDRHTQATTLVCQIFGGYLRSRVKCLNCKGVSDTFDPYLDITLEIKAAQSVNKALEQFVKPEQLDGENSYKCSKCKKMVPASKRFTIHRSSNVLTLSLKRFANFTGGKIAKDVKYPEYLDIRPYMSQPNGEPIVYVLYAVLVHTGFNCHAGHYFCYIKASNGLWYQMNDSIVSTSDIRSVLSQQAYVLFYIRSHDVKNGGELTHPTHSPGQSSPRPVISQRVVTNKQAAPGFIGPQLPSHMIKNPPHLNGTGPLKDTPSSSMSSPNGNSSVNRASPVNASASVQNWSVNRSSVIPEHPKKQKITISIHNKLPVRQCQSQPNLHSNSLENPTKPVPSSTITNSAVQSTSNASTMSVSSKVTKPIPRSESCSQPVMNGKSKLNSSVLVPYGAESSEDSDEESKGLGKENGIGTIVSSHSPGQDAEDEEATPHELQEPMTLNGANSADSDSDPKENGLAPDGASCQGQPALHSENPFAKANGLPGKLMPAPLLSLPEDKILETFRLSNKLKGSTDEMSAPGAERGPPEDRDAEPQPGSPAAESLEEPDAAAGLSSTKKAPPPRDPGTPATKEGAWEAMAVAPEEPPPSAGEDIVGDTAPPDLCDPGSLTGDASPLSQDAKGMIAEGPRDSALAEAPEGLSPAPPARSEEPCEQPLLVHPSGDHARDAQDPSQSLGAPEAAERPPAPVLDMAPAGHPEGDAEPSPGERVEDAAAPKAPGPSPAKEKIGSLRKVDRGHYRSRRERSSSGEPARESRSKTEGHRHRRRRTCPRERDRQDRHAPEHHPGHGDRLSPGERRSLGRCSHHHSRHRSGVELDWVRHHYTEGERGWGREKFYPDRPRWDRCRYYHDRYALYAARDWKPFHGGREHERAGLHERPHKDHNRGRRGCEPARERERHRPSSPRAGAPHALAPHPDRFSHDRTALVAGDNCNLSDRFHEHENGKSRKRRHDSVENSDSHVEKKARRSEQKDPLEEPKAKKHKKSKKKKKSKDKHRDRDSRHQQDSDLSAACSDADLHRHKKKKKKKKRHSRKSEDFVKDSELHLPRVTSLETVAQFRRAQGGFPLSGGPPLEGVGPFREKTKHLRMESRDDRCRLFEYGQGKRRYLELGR
Summary of the method: (§1)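 Labelled DUBs were enriched with NeutrAvidin, digested with LysC and trypsin, and run by diaPASEF LC-MS/MS. The labelling used Biotin-Ahx-Ub-VS at 0.5 µM final for 1 h on HEK293T lysate (495 µg per sample) previously treated in triplicate with fragment at 200 µM or vehicle for 3 h. Values are average log2 fragment/vehicle ratios by unpaired t-test on global-median-normalised Spectronaut quantities of proteins with ≥2 unique peptides.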

USP46 = USP46 (UniProt P62068)
Chain of USP46 (P62068 whole entry): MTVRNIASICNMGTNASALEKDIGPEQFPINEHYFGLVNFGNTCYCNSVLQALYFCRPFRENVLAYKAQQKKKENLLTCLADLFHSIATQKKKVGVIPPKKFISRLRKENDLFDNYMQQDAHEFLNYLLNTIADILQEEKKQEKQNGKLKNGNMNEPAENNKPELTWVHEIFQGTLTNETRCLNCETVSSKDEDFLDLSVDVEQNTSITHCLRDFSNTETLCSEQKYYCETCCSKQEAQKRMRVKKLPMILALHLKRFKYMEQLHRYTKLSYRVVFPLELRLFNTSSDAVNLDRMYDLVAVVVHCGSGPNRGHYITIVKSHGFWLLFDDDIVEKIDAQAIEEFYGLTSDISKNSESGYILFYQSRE
Summary of the method: as §1

USP47 = molecular target: T2, USP47 (UniProt Q96K76)
T2 sequence (whole entry): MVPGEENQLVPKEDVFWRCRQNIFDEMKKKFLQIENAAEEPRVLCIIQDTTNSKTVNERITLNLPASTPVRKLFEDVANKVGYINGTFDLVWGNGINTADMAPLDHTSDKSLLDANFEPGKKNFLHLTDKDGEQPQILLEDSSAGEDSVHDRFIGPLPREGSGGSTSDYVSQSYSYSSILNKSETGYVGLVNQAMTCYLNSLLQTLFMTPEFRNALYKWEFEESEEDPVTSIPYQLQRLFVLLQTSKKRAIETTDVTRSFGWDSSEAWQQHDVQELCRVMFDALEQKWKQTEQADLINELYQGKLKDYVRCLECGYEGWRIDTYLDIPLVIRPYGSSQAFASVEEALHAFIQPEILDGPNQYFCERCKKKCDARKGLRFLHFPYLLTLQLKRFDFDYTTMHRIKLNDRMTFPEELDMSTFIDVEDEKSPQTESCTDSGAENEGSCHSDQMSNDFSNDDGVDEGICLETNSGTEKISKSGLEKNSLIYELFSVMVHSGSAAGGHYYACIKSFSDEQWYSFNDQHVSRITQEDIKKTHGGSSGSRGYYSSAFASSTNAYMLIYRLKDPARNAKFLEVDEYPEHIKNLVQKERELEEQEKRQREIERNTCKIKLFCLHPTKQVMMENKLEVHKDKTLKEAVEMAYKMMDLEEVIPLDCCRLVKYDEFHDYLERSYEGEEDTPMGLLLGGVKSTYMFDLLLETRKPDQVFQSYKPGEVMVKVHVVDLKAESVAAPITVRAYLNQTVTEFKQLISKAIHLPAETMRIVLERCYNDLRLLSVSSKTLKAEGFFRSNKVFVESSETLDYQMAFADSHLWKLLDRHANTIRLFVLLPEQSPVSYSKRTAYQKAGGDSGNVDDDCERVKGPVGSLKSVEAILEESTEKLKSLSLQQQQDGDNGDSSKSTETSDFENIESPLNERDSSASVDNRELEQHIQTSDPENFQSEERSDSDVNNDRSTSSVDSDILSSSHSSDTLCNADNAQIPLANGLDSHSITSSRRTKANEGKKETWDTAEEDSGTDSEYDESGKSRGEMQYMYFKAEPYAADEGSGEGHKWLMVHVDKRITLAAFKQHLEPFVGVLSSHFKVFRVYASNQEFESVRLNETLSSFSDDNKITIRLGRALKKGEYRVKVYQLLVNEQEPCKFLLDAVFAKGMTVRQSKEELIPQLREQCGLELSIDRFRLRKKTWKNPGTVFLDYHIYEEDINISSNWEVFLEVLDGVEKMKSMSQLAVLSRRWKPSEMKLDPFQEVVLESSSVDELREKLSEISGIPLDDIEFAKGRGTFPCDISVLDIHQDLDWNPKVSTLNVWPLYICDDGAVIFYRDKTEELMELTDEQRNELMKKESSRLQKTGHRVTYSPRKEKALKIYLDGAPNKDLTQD
Summary of the method: as §1

USP48 = molecular target: T3, USP48 (UniProt Q86UV5)
T3 sequence (whole entry): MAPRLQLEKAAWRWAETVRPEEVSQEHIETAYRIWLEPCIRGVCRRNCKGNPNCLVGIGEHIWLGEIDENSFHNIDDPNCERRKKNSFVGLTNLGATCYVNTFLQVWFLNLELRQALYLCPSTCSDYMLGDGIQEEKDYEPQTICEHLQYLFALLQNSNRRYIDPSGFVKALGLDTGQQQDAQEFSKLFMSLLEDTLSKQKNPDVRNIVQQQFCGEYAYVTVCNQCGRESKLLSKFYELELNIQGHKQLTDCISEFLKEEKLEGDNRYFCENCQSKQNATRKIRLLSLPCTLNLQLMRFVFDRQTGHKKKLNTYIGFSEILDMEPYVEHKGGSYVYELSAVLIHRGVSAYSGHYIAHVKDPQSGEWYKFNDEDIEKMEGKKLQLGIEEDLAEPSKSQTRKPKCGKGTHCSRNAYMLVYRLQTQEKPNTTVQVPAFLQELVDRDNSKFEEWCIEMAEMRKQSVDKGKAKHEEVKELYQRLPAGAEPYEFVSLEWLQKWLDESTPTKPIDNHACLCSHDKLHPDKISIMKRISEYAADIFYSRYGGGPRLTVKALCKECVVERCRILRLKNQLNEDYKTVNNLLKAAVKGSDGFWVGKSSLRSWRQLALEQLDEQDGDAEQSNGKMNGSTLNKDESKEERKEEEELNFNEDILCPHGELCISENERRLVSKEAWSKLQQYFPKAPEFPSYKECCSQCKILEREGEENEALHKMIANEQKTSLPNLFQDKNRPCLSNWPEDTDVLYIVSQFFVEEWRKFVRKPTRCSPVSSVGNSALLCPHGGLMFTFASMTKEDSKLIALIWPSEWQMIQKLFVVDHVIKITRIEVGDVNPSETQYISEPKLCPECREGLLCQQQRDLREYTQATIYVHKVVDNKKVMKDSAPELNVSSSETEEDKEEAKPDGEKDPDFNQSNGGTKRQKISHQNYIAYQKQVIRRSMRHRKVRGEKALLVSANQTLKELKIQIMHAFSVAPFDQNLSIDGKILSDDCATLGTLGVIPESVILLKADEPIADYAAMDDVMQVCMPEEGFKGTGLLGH
Summary of the method: as §1

USP5 = molecular target: T4, USP5 (UniProt P45974)
T4 sequence (whole entry): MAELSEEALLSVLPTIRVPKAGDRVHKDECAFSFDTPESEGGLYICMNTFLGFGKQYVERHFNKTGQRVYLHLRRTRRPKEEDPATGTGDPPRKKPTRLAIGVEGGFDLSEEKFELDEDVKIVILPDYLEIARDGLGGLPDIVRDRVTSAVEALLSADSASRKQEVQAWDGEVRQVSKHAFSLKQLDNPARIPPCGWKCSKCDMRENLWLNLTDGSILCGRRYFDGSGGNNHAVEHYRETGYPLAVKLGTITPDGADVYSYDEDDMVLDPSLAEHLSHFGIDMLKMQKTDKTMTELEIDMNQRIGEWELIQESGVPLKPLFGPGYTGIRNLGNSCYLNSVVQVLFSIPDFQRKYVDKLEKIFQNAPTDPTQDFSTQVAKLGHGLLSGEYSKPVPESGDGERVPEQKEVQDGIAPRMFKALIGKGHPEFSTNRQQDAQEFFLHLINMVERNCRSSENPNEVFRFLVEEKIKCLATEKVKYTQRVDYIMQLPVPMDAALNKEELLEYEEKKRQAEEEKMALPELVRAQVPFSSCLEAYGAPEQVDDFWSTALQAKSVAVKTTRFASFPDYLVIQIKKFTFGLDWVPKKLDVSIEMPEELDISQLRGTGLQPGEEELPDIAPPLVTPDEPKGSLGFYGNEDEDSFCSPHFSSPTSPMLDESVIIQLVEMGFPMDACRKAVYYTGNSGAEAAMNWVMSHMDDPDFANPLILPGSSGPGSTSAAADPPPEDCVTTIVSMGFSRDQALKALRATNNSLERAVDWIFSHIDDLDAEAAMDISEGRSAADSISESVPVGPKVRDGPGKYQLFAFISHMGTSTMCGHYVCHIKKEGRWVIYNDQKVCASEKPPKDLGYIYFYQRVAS
Summary of the method: as §1

USP54 = USP54 (UniProt Q70EL1)
Chain of USP54 (Q70EL1 whole entry): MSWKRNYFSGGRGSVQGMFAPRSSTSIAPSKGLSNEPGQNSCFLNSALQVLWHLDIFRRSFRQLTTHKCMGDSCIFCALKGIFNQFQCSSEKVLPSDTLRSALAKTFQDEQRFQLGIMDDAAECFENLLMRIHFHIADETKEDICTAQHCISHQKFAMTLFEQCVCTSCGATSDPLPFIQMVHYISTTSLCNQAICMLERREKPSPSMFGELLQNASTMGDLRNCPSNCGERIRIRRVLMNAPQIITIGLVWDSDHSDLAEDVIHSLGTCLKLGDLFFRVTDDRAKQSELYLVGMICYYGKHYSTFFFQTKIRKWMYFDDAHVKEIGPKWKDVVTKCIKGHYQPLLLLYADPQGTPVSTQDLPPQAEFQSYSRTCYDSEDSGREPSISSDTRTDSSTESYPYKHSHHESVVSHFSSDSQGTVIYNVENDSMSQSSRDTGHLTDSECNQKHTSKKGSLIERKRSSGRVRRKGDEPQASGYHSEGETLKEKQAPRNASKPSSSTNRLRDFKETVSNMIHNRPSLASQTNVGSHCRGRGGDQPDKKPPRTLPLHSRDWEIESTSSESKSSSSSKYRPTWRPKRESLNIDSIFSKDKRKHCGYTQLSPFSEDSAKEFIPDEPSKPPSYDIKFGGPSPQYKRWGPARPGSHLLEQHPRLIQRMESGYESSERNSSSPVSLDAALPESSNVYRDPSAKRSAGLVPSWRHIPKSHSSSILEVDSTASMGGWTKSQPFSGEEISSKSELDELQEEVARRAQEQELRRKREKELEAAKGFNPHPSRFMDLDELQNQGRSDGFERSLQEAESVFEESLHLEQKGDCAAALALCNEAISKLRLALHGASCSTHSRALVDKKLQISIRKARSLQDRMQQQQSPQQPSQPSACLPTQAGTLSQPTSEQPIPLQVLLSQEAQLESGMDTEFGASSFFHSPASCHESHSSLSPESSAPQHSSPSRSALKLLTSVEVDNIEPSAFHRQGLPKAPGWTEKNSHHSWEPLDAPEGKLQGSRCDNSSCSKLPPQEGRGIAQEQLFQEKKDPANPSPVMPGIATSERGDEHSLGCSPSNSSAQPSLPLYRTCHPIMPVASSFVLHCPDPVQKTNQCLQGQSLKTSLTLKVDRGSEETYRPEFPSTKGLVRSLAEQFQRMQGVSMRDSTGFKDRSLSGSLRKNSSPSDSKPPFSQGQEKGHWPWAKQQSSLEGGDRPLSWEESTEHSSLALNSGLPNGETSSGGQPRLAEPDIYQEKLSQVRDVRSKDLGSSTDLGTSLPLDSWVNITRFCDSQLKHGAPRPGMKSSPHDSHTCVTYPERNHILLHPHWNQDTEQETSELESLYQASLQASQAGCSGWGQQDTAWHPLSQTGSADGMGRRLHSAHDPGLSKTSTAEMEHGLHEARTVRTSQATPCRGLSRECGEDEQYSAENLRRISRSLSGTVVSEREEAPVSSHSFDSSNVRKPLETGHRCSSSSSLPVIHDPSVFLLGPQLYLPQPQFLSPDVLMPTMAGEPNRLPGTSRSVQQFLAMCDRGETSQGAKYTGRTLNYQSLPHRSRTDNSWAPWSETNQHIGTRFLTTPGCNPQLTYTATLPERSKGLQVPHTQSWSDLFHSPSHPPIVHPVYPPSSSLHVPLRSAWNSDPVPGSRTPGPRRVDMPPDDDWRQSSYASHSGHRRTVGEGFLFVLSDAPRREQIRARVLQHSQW
Summary of the method: as §1

USP7 = USP7 (UniProt Q93009)
Summary of the method: as §1

USP8 = molecular target: T5, USP8 (UniProt P40818)
T5 sequence (whole entry): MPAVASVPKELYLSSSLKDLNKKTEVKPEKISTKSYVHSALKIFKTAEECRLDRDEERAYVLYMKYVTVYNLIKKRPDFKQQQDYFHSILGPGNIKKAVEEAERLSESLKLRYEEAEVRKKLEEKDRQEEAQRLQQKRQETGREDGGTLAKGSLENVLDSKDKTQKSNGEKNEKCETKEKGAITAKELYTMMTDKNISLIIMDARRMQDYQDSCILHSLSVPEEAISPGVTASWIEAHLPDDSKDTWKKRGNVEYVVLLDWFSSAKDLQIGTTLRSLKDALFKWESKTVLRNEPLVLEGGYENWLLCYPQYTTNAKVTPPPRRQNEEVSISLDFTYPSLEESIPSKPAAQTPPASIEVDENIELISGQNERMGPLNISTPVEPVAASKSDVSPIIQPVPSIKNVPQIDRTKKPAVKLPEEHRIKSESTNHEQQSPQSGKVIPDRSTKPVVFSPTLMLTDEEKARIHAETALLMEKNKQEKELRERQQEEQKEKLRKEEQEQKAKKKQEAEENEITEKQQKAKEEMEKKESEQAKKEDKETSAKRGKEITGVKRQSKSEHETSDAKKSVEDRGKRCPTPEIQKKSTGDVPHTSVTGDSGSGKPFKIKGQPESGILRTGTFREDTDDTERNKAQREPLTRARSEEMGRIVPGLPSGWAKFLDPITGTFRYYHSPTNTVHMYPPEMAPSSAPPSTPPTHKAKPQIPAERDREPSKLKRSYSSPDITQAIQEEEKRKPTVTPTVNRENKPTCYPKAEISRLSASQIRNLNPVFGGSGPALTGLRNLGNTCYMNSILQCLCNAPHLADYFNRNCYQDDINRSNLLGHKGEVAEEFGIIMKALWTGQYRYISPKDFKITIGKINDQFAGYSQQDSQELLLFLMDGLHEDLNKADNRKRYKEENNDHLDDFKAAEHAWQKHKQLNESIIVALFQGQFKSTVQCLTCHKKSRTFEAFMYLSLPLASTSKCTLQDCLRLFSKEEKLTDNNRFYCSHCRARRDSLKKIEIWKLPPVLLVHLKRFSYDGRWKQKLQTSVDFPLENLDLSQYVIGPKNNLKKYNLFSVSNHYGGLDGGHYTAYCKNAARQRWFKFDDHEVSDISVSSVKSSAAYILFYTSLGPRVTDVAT
Summary of the method: as §1

USP9X = USP9X (UniProt Q93008)
Chain of USP9X (Q93008 whole entry): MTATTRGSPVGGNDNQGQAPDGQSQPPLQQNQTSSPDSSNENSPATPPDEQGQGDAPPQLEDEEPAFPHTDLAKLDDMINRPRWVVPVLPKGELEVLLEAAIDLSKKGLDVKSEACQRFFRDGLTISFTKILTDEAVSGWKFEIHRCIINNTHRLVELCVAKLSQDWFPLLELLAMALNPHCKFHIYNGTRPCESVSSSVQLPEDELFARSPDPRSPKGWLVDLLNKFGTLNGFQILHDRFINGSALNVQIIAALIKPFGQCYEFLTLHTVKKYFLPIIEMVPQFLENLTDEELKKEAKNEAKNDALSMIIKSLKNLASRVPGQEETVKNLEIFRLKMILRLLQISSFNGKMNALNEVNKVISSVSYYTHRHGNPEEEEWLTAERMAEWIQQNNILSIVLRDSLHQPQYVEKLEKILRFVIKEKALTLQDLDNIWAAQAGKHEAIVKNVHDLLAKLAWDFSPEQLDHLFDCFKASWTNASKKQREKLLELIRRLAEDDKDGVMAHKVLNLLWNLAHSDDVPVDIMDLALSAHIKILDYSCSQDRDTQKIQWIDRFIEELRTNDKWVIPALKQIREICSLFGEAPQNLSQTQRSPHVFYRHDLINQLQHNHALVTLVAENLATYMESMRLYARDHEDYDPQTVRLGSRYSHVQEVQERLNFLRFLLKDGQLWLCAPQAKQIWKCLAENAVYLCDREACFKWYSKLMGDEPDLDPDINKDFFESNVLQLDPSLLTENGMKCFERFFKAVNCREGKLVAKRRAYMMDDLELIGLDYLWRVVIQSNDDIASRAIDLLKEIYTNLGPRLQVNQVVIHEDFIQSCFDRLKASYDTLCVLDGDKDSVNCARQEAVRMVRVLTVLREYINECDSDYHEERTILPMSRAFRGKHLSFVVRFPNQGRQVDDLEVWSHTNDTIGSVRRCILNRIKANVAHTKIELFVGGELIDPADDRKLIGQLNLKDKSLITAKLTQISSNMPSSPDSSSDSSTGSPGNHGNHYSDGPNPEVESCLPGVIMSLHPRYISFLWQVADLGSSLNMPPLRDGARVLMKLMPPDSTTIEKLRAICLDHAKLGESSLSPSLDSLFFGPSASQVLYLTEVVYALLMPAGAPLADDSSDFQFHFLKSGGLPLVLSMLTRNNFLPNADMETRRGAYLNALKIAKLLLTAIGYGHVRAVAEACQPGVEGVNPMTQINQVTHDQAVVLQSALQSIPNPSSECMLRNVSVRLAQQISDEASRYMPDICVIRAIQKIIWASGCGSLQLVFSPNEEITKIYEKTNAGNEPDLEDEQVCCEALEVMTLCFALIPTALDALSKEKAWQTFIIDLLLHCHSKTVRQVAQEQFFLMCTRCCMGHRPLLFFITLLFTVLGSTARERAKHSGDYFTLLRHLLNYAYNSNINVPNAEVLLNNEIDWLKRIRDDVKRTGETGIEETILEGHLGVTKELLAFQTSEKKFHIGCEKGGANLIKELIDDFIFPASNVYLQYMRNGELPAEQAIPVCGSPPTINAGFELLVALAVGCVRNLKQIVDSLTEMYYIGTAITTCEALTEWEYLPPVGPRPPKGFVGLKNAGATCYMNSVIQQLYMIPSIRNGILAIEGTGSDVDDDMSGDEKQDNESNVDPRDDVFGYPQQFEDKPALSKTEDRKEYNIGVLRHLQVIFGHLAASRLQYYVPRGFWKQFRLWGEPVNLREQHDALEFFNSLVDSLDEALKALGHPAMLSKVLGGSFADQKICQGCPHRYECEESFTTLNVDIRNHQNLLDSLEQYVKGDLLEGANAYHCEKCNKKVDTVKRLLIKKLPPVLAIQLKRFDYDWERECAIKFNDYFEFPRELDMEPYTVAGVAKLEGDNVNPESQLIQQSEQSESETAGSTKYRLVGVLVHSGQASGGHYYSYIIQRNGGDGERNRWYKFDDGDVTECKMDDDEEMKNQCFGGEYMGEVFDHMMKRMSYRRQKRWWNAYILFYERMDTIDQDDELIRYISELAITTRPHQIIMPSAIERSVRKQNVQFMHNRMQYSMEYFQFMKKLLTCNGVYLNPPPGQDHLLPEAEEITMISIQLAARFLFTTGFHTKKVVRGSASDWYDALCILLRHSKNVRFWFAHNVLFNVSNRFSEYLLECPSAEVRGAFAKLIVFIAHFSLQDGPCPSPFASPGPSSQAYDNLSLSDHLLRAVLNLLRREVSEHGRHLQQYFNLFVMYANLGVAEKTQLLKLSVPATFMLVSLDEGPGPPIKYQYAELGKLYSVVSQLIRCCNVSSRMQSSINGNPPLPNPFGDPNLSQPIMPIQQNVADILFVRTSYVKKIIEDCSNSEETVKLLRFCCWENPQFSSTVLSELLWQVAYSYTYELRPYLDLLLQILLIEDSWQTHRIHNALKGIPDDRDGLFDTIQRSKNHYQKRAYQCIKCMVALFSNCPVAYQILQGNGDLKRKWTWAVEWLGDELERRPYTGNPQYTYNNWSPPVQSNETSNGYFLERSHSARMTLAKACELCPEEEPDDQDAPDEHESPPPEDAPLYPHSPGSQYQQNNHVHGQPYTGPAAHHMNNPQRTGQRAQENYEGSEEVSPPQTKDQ
Summary of the method: as §1

UniProt O00487 = molecular target: UniProt O00487
Chain of UniProt O00487 (O00487 whole entry): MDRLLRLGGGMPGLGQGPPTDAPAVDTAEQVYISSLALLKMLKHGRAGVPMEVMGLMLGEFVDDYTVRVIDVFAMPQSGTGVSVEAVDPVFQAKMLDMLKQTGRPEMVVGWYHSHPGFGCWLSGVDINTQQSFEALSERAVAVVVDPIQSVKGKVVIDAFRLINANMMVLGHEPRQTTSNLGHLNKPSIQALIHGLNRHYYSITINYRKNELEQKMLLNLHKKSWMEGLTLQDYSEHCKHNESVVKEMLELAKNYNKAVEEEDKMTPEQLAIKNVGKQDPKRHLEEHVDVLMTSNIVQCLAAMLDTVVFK
Summary of the method: as §1

Measured: log2 ratio of Biotin-Ahx-Ub-VS probe labelling

O=C(CCl)NC1CCOc2ccccc21 (stereo not given)
inactive: USP42 0.184 | USP46 -0.506 | USP47 -0.268 | USP48 -0.603 | USP5 -0.575 | USP54 0.931 | USP7 -0.739 | USP8 -0.69 | USP9X -0.868 | UniProt O00487 0.0141

O=C(CCl)N1CCC(OCc2ccccc2F)CC1
inactive: USP42 0.919 | USP46 0.155 | USP47 -0.138 | USP48 -0.151 | USP5 0.445 | USP54 -0.235 | USP7 -0.391 | USP8 0.124 | USP9X -0.0279 | UniProt O00487 0.075

O=C(CCl)NCc1ccc(N2CCOCC2)nc1
inactive: USP42 -0.0847 | USP46 0.0882 | USP47 -0.466 | USP48 -0.188 | USP5 -0.217 | USP54 0.658 | USP7 -0.147 | USP8 -0.289 | USP9X -0.26 | UniProt O00487 -0.226
